Screening data deposited in PubChem by Broad Institute.
T cruzi growth-1: T. cruzi proliferation inhibition | T. cruzi beta-gal in NIH3T3, GalScreen luminescence, 90 h | inhibition, % at 8.34 µM | hit rate 5.9% among 77,000 | AID 624255;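 active = mean inhibition above about 93%, with at least 55% of replicates each passing it, limit read from the data, passing the limit was not always enough; inconclusive = only one of those two conditions holds; inactive = neither condition holds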
Pf Dd2 inh: blocks growth of Plasmodium falciparum Dd2 parasites; P. falciparum Dd2 growth, SYBR Green, 72 h; stronger effect = lower value; activity change, % at 10 µM; hit rate 2.3% among 94,000; in the data active = activity change below about -80%; inconclusive = no clear call, values can overlap the other calls
C diff HTS: inhibitors of Clostridium difficile growth; Clostridium difficile clinical isolate growth, OD600, 24 h; stronger effect = lower value; growth activity, negative = inhibition, % at 16 µg/mL (by protocol); AID 1259249; hit rate 0.25% among 86,000;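 active = mean growth activity at or below -80% and every replicate also at or below -80%; inconclusive = mean at or below -80% but some replicate above -80%; inactive = mean growth activity above -80%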;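 also: 0% = DMSO wells and -100% = levofloxacin 16 µg/mL wells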
T cruzi growth-2: blocks T. cruzi growth in NIH3T3 host cells. shares compounds with T cruzi growth-1. AID 651739. inhibition, % at 8.35 µM. T. cruzi beta-gal in NIH3T3, GalScreen luminescence, 90 h. hit rate 72% among 5,600;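 active = mean replicate inhibition above about 95% and at least 55% of replicates individually reaching it, limit read from the data; inconclusive = only one of the two criteria is met; inactive = neither criterion is met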
T cruzi growth-3: inhibitors of T. cruzi proliferation | hit rate 21% among 5,600 | inhibition, % at 2.09 µM | shares compounds with T cruzi growth-1 | AID 651740 | T. cruzi beta-gal in NIH3T3, GalScreen luminescence, 90 h;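 active = mean inhibition above about 95%, with at least 55% of replicates also reaching it, limit read from the data; inconclusive = meets just one of the two conditions; inactive = meets neither condition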;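 also: plate controls were neutral control median for no effect and positive control median for full effect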
NIH3T3 tox: kills mouse NIH/3T3 fibroblasts; shares compounds with T cruzi growth-1; NIH/3T3 viability, CellTiter-Glo ATP luminescence, 90 h; cytotoxicity (signal decrease), % at 8.35 µM; hit rate 14% among 5,600; AID 651742;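 active = mean signal decrease across replicates above about 35% based on untreated-well scatter, with enough replicates individually passing, limit read from the data; inconclusive = no rule stated though some were filed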;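 also: 0% = median of neutral control wells and 100% = median of positive control wells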
3T3 cytotox 2: cytotoxicity in mouse NIH/3T3 fibroblasts; inhibition, % at 24.9 µM; NIH/3T3 viability, CellTiter-Glo ATP luminescence, 90 h; hit rate 56% among 5,600; shares compounds with T cruzi growth-1; AID 651744;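 active = mean loss of cell viability signal at or above a set limit, and enough replicates individually reaching it; inconclusive = meets only the mean limit or only the replicate share; inactive = meets neither condition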;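 also: 0% = median of neutral control wells and 100% = median of positive control wells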
Starred values were filed as active, the others as inactive; ? = inconclusive; . = no result shown. A selection: hits, their analogues and other compounds. The true share with any hit is near 6.7%.

SMILES	T cruzi growth-1	Pf Dd2 inh	C diff HTS	T cruzi growth-2	T cruzi growth-3	NIH3T3 tox	3T3 cytotox 2
C[C@@H]1CN([C@H](C)CO)C(=O)CCCn2cc(nn2)CO[C@@H]1CN(C)C(=O)CCC(F)(F)F	?	-11.5	-5.6	46.4	56.3	1.4	-0.4
Cc1noc(C)c1NC(=O)N(C)C[C@@H]1Oc2ncc(C#CC3CCCC3)cc2C(=O)N([C@H](C)CO)C[C@@H]1C	91.0	22.2	-0.1	.	.	.	.
CN1[C@@H]2Cn3c(ccc(/C=C/c4ccccc4)c3=O)[C@H]1[C@@H](C(=O)NC1CCCC1)[C@@H]2CO	.	15.5	2.5	.	.	.	.
C[C@@H]1CCCCO[C@H](CN(C)CC2CCCCC2)[C@H](C)CN([C@H](C)CO)C(=O)c2cc(NC(=O)Nc3ccccc3)ccc2O1	?	?	10.9	101.5*	89.8	28.5	104.6*
COc1ccc(S(=O)(=O)Nc2ccc3c(c2)C(=O)N([C@@H](C)CO)C[C@@H](C)[C@H](CN(C)C(=O)C2CCCCC2)OCCCC[C@H](C)O3)cc1	16.8	-57.0	-1.8	.	.	.	.
Cc1ccc(S(=O)(=O)Nc2ccc3c(c2)C(=O)N([C@H](C)CO)C[C@@H](C)[C@H](CN(C)C(=O)Nc2ccc(F)cc2)OCCCC[C@@H](C)O3)cc1	98.4*	-85.3*	.	97.3*	71.9	-1.2	25.4*
COc1cccc(NC(=O)N(C)C[C@@H]2Oc3cc(/C=C/c4ccccc4)ccc3S(=O)(=O)N([C@H](C)CO)C[C@H]2C)c1	.	-47.9	4.4	.	.	.	.
O=C(C1CCOCC1)N1CC[C@@H]2[C@H]1c1cc(-c3ccc(F)cc3)ccc1N[C@@H]2CO	104.7*	3.9	-5.6	?	81.8	-9.4	23.0
C[C@@H]1CN([C@@H](C)CO)C(=O)c2cc(NC(=O)Cc3cn(C)c4ccccc34)ccc2O[C@H]1CN(C)Cc1ccc(Cl)c(Cl)c1	?	-43.4	.	104.7*	54.2	12.8	5.7
C[C@@H]1CN([C@H](C)CO)C(=O)c2cc(NC(=O)Nc3ccc(F)cc3)ccc2O[C@@H](C)CCCCO[C@@H]1CN(C)Cc1ccc2c(c1)OCO2	88.2	?	24.5	.	.	.	.
CCC(=O)N1[C@H](CO)[C@@H]2c3ccccc3N(C(=O)CC(F)(F)F)C[C@@H]21	-45.9	-2.6	-3.9	.	.	.	.
N#Cc1ccc(-c2ccc([C@@H]3[C@H](CO)N4CCCCN(S(=O)(=O)c5ccccc5)C[C@@H]34)cc2)cc1	?	-6.3	1.1	76.9	41.8	9.7	43.9*
O=S(=O)(c1ccccc1)N1CCCCN2[C@@H](CO)[C@H](c3ccc(-c4ccccc4F)cc3)[C@@H]2C1	105.0*	4.9	67.4	104.0*	73.9	31.4	105.9*
COc1ccccc1C#Cc1ccc([C@H]2[C@@H](CO)N3CCCCN(CCC(F)(F)F)C[C@H]23)cc1	45.2	-75.6	63.4	.	.	.	.
Cc1noc(C)c1S(=O)(=O)N(C)C[C@H]1OCCCC[C@@H](C)Oc2ccc(NC(=O)Nc3ccc4c(c3)OCO4)cc2C(=O)N([C@@H](C)CO)C[C@H]1C	107.6*	-78.1	-5.4	105.5*	24.5	28.0	21.0
C[C@@H]1CN([C@@H](C)CO)C(=O)c2cccc(NC(=O)c3nc4ccccc4s3)c2O[C@@H]1CN(C)C(=O)Nc1ccc(F)cc1	6.4	-61.7	-4.2	.	.	.	.
COc1ccc2c3c([nH]c2c1)[C@@H](CO)N(C(=O)Nc1c(C)noc1C)CC31CN(CC2CCOCC2)C1	.	-11.0	-4.7	.	.	.	.
C[C@H](CO)N1C[C@H](C)[C@@H](CN(C)C)Oc2cc(-c3cccc(F)c3)ccc2S1(=O)=O	-17.9	.	-3.7	.	.	.	.
C/C=C/c1ccc2c(c1)O[C@H](CN(C)C(=O)C1CC1)[C@H](C)CN([C@H](C)CO)S2(=O)=O	-131.6	-14.4	-1.8	.	.	.	.
C[C@H]1CN([C@@H](C)CO)C(=O)c2cccc(NC(=O)CCCCCC(=O)Nc3ccccc3N)c2O[C@@H]1CN(C)S(=O)(=O)c1ccc(Cl)cc1	105.9*	?	0.8	104.5*	69.4	31.0	20.6
O=C(c1ccccn1)N1CC(=O)N2[C@H](CO)[C@H](c3ccc(C#CC4CCCC4)cc3)[C@@H]2C1	.	-16.2	-11.5	.	.	.	.
Cc1ccc(-c2ccc([C@H]3[C@@H](CO)N4CCCCN(C(=O)Nc5cccc(F)c5)C[C@@H]34)cc2)cc1	93.6	20.6	16.4	.	.	.	.
C[C@H]1CN([C@@H](C)CO)S(=O)(=O)c2ccc(/C=C/c3ccccc3)cc2O[C@@H]1CN(C)C(=O)Nc1cccc(F)c1	125.3*	-19.2	6.3	95.1*	100.3*	?	47.1*
C[C@H](CO)N1C[C@H](C)[C@@H](CN(C)C(=O)C2CCCCC2)OCCCC[C@H](C)Oc2ccc(NS(=O)(=O)c3ccc(Cl)cc3)cc2C1=O	67.0	25.0	-3.4	.	.	.	.
C[C@H]1CN([C@@H](C)CO)C(=O)c2cccc(NC(=O)CCCCCC(=O)Nc3ccccc3N)c2O[C@@H]1CN(C)C(=O)Nc1cccc2ccccc12	.	-45.6	-4.5	.	.	.	.
SMILES	T cruzi growth-1	Pf Dd2 inh	C diff HTS	T cruzi growth-2	T cruzi growth-3	NIH3T3 tox	3T3 cytotox 2
Cc1cccc(-c2ccc([C@H]3[C@@H](CO)N4CCCCN(C(=O)c5ccncc5)C[C@H]34)cc2)c1	?	22.9	-4.0	104.7*	94.7	11.7	24.5*
Cc1ccccc1NC(=O)Nc1ccc2c(c1)C(=O)N(C)[C@H]1CC[C@@H](CC(=O)NCC3CC3)O[C@@H]1CO2	12.7	-34.1	-2.4	.	.	.	.
C/C=C/c1ccc2c(c1)O[C@@H](CN(C)C(=O)Nc1cccc(F)c1)[C@@H](C)CN([C@H](C)CO)S2(=O)=O	66.2	-50.5	9.7	.	.	.	.
CO[C@H]1CN(C)C(=O)c2cc(NC(=O)Cc3ccccc3)ccc2OC[C@H](C)N(C(=O)c2ccccc2F)C[C@@H]1C	-37.4	-43.9	.	.	.	.	.
COc1ccc(S(=O)(=O)N[C@H]2C=C[C@@H](CC(=O)N3CCc4ccccc4C3)O[C@@H]2CO)cc1	57.4	-5.1	.	.	.	.	.
COc1cccc(NC(=O)N(C)C[C@@H]2Oc3cc(C#Cc4ccccc4)ccc3S(=O)(=O)N([C@H](C)CO)C[C@H]2C)c1	?	?	31.4	98.9*	92.1	52.5*	39.1*
C[C@H]1CCCCO[C@@H](CN(C)C(=O)Nc2ccccc2)[C@@H](C)CN([C@@H](C)CO)C(=O)c2cc(N(C)C)ccc2O1	30.6	-0.5	-2.1	.	.	.	.
C[C@@H]1CN([C@@H](C)CO)S(=O)(=O)c2ccc(C#CC(C)(C)O)cc2O[C@H]1CN(C)Cc1ccccc1	83.3	-47.1	-11.3	.	.	.	.
CC(C)CC#Cc1ccc2c(c1)O[C@H](CN(C)C(=O)c1ccccc1F)[C@@H](C)CN([C@H](C)CO)S2(=O)=O	87.5*	-82.1*	11.6	103.0*	58.5	-14.3	97.3*
C[C@H](CO)N1C[C@H](C)[C@@H](CN(C)C(=O)Nc2ccc(F)cc2)OCCCC[C@H](C)Oc2ccc(NC(=O)Nc3cccc4ccccc34)cc2C1=O	105.1*	-32.1	-1.9	106.7*	55.2	9.1	?
Cc1noc(C)c1NC(=O)Nc1ccc2c(c1)C(=O)N([C@H](C)CO)C[C@H](C)[C@@H](CN(C)C(=O)NC(C)C)OCCCC[C@H](C)O2	-16.9	12.1	-2.9	.	.	.	.
OC[C@H]1[C@@H](c2ccc(-c3ccccc3F)cc2)[C@H]2CN(Cc3cccnc3)CCCCN21	54.4	-7.8	-0.9	.	.	.	.
CCS(=O)(=O)N1CC2(C1)CN(S(=O)(=O)c1ccc(C)cc1)[C@@H](CO)c1[nH]c3cc(OC)ccc3c12	.	-77.0	-8.4	.	.	.	.
